{"source": "paper PMC7862700", "about": "“An all-to-all approach to the identification of sequence-specific readers for epigenetic DNA modifications on cytosine”", "assay_in_all_cases": "DAPPL (digital affinity profiling via proximity ligation, sequencing); 10 mM Tris-HCl pH 7.5, 50 mM NaCl, 1 mM DTT, 4% glycerol, room temperature, 30 min; GST-TFs on glutathione beads, 16-mer random dsDNA library, 0.1% formaldehyde crosslink after washing; high values mean tight binding", "settings_in_all_cases": "protein: recombinant; tags: N-terminal GST; dsDNA, one strand shown", "key": {"ELK1": {"molecular_target": "T1, ELK1 (Homo sapiens, UniProt P19419 1-428)", "T1 sequence": "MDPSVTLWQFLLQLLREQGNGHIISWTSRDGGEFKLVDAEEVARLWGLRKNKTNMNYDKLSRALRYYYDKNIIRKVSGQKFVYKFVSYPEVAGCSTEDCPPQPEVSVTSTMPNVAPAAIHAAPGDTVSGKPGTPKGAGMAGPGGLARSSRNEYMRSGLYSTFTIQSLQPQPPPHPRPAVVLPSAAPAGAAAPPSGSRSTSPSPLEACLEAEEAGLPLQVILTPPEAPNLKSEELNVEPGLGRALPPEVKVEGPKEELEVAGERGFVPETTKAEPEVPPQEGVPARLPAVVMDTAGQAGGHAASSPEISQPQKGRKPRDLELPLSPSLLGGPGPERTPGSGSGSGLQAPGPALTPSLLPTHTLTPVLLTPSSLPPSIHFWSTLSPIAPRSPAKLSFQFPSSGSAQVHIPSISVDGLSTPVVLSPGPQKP", "how_it_was_run": "(§1)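 In yeast, human transcription factors were expressed with a GST fusion, then pulled down on glutathione beads and given DNA barcodes. Pooled with a tag-only sample, they were exposed to 200 nmole of a 16-mer random double-stranded DNA library (Tris/NaCl/DTT/glycerol buffer, room temperature, 30 min), washed, crosslinked with 0.1% formaldehyde, proximity-ligated using BsaI/T4 ligase for 1 h at 37 °C, PCR-amplified and read on an Illumina NextSeq500. Each hexamer's frequency of reads for a factor, divided by the matching frequency for the tag-only sample, gives the binding signal.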"}, "GABPA": {"molecular_target": "T2, GABPA (Homo sapiens, UniProt Q06546 1-454)", "T2 sequence": "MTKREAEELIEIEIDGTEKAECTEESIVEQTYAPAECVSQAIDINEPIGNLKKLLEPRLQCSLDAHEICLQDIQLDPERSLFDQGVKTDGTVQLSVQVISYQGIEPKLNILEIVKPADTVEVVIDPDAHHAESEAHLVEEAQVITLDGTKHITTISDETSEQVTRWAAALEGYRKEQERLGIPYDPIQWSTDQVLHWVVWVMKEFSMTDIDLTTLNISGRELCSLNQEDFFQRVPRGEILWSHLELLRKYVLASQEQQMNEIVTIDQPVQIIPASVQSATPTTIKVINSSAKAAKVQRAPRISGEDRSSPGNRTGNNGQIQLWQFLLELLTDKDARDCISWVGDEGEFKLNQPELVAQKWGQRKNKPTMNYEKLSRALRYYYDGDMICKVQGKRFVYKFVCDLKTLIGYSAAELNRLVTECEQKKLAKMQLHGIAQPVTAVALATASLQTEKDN", "how_it_was_run": "as §1"}, "SPI1": {"molecular_target": "SPI1 (Homo sapiens, UniProt P17947 1-270)", "how_it_was_run": "as §1"}, "ELK3": {"molecular_target": "T3, ELK3 (Homo sapiens, UniProt P41970 1-407)", "T3 sequence": "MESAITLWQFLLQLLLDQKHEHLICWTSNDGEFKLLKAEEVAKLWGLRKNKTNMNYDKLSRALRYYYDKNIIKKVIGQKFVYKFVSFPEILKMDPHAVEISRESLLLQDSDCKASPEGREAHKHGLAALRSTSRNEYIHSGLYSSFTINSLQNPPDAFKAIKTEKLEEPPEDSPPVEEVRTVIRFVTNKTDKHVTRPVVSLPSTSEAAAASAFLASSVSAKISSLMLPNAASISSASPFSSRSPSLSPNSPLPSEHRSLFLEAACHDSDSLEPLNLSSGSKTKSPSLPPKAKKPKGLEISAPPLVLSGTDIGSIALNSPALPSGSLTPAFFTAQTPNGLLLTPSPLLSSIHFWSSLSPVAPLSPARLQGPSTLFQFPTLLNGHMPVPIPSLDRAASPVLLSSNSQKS", "how_it_was_run": "as §1"}, "SPIC": {"molecular_target": "T4, SPIC (Homo sapiens, UniProt Q8N5J4 1-248)", "T4 sequence": "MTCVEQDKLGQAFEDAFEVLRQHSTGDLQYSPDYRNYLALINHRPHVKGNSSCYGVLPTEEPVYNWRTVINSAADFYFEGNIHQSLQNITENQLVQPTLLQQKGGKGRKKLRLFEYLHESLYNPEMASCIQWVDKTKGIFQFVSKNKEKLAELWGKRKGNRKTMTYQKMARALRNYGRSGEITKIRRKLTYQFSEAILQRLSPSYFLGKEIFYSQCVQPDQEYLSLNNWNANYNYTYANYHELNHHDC", "how_it_was_run": "as §1"}, "ELF4": {"molecular_target": "ELF4 (Homo sapiens, UniProt Q99607 1-663)", "sequence (Q99607 whole entry)": "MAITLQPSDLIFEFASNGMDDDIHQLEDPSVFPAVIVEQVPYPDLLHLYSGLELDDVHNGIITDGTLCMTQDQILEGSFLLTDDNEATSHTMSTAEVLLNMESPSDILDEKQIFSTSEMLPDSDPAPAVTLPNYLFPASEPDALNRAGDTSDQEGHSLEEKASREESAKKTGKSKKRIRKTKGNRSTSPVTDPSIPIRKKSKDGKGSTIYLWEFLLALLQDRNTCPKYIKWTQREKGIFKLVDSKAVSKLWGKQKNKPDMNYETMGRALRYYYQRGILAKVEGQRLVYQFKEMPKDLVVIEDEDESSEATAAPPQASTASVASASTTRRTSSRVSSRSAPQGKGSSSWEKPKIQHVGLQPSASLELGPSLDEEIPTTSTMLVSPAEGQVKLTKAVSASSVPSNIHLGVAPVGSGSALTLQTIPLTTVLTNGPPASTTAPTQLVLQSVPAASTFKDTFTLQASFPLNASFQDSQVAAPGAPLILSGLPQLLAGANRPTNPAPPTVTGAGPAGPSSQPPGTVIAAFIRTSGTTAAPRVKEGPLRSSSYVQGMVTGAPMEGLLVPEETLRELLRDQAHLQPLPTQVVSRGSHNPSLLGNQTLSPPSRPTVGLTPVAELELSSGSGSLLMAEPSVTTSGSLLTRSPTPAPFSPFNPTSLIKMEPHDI", "how_it_was_run": "as §1"}, "ETV2": {"molecular_target": "T5, ETV2 (Homo sapiens, UniProt O00321 1-342)", "T5 sequence": "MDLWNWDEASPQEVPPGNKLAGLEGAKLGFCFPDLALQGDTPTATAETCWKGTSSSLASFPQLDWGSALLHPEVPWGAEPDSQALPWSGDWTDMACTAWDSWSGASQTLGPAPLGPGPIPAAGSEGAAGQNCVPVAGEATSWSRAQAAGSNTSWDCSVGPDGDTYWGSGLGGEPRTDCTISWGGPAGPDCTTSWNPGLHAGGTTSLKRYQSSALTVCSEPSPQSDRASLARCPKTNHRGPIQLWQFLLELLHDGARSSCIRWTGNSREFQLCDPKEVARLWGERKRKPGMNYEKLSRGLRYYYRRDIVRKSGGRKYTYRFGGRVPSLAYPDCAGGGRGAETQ", "how_it_was_run": "as §1"}, "ETV1": {"molecular_target": "ETV1 (Homo sapiens, UniProt P50549 1-477)", "sequence (P50549 whole entry)": "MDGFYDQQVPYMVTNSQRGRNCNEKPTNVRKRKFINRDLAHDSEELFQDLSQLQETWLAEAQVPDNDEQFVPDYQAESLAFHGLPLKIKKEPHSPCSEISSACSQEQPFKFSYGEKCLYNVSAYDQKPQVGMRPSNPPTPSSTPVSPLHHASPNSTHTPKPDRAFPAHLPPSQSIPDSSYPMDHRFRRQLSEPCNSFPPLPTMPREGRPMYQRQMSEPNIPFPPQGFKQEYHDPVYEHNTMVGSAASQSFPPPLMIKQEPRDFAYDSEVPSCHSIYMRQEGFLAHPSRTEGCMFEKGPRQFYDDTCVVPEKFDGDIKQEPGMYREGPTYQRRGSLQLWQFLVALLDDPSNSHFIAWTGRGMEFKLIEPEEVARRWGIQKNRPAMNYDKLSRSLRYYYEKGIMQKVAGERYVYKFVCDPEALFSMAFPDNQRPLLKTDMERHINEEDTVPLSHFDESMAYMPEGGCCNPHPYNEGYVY", "how_it_was_run": "as §1"}, "ERF": {"molecular_target": "T6, ERF (Homo sapiens, UniProt P50548 1-548)", "T6 sequence": "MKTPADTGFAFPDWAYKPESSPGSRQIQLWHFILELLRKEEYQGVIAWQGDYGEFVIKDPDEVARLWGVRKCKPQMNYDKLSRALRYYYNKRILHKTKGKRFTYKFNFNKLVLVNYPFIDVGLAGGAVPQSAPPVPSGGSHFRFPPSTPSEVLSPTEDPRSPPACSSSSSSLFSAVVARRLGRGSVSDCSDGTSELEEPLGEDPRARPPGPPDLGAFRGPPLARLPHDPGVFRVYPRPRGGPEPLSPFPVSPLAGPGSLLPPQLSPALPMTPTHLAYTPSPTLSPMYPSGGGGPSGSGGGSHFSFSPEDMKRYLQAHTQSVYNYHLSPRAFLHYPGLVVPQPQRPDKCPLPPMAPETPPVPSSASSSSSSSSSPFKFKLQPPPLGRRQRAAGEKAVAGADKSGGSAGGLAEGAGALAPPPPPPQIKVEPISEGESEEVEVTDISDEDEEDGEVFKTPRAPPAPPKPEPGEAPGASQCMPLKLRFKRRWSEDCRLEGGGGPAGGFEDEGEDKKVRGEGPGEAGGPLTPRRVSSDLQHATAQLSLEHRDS", "how_it_was_run": "as §1"}, "ETS2": {"molecular_target": "T7, ETS2 (Homo sapiens, UniProt P15036 1-469)", "T7 sequence": "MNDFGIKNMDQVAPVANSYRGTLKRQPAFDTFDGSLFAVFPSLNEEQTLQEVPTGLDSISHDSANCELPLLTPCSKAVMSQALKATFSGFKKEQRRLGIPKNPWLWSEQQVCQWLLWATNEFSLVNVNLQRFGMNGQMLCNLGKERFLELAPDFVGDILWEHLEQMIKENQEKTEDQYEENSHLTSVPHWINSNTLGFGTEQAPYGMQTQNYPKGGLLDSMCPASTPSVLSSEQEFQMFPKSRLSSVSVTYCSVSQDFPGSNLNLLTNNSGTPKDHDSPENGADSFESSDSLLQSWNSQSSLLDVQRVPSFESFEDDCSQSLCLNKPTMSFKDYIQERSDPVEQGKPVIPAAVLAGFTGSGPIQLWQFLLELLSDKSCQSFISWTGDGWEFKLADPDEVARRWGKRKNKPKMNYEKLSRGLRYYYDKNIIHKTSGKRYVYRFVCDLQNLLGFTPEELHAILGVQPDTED", "how_it_was_run": "as §1"}, "ETV7": {"molecular_target": "T8, ETV7 (Homo sapiens, UniProt Q9Y603 1-341)", "T8 sequence": "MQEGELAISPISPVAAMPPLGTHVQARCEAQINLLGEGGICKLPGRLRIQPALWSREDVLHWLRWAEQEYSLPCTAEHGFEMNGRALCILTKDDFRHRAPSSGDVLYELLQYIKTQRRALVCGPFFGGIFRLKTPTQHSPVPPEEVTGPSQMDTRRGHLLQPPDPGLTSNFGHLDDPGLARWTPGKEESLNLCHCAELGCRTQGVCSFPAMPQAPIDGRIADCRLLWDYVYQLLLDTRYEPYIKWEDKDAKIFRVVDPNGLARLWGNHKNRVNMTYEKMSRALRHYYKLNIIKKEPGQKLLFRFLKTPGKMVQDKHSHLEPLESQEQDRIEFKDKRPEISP", "how_it_was_run": "as §1"}, "ELF5": {"molecular_target": "T9, ELF5 (Homo sapiens, UniProt Q9UKW6-2 1-255)", "T9 sequence": "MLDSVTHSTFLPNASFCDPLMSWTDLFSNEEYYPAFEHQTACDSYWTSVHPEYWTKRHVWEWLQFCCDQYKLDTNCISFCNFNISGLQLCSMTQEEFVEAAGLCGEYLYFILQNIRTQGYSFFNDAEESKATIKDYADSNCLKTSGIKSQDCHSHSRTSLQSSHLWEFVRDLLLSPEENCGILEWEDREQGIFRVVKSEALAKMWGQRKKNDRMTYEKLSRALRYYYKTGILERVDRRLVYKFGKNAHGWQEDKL", "how_it_was_run": "as §1"}, "ETV3": {"molecular_target": "T10, ETV3 (Homo sapiens, UniProt P41162-2 1-143)", "T10 sequence": "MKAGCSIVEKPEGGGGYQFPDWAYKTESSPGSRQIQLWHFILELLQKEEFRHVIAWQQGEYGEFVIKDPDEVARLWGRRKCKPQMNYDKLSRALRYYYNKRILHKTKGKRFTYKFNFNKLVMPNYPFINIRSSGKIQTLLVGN", "how_it_was_run": "as §1"}}, "data": [{"sequence": "ACCTGT", "values": [{"measurement": "binding signal", "setting": "ELK1", "value": "1.05 fold enrichment (6-mer frequency, TF over GST control)"}, {"measurement": "binding signal", "setting": "GABPA", "value": "1 fold enrichment (6-mer frequency, TF over GST control)"}, {"measurement": "binding signal", "setting": "SPI1", "value": "1.01 fold enrichment (6-mer frequency, TF over GST control)"}, {"measurement": "binding signal", "setting": "ELK3", "value": "1.12 fold enrichment (6-mer frequency, TF over GST control)"}, {"measurement": "binding signal", "setting": "SPIC", "value": "1.06 fold enrichment (6-mer frequency, TF over GST control)"}, {"measurement": "binding signal", "setting": "ELF4", "value": "1.06 fold enrichment (6-mer frequency, TF over GST control)"}, {"measurement": "binding signal", "setting": "ETV2", "value": "1.04 fold enrichment (6-mer frequency, TF over GST control)"}, {"measurement": "binding signal", "setting": "ETV1", "value": "1.02 fold enrichment (6-mer frequency, TF over GST control)"}, {"measurement": "binding signal", "setting": "ERF", "value": "1.08 fold enrichment (6-mer frequency, TF over GST control)"}, {"measurement": "binding signal", "setting": "ETS2", "value": "1.04 fold enrichment (6-mer frequency, TF over GST control)"}, {"measurement": "binding signal", "setting": "ETV7", "value": "1.07 fold enrichment (6-mer frequency, TF over GST control)"}, {"measurement": "binding signal", "setting": "ELF5", "value": "1.04 fold enrichment (6-mer frequency, TF over GST control)"}, {"measurement": "binding signal", "setting": "ETV3", "value": "1.13 fold enrichment (6-mer frequency, TF over GST control)"}]}]}
